Among the data in PubChem BioAssay (EPA / NIEHS) are outcome and AC50 values, retold here.

Activity calls are given as the source filed them. How the source made its calls: active means hit-call score of the fitted dose curve at least 0.9, where 1 is the maximum; inactive means score below 0.9.

What all share (conditions): mRNA level, 48 h; actives raise or lower the signal
Read-out in assay [1]: Bcl-2 (BAD) gene, BAD (gene 572)
The assay can be described thus: LTEA_HepaRG_BAD: Life Technologies and Expression Analysis (LTEA) Assay for Bcl-2 (BAD) gene using HepaRG (AID 2283469). Put shortly:
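BAD transcript change, measured by qRT-PCR against three housekeeping genes and fitted in both directions relative to 0.5% DMSO, after 48 h chemical treatment of human HepaRG liver cells at concentrations up to 100 uM.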

Read-out in assay [2]: Bcl-2 (BAX) gene, BAX (gene 581)
Description: LTEA_HepaRG_BAX: Life Technologies and Expression Analysis (LTEA) Assay for Bcl-2 (BAX) gene using HepaRG (AID 2283470). Put shortly:
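Concentration-response endpoint fitted in both directions relative to 0.5% DMSO vehicle. Human HepaRG cultures receive test chemicals for 48 h at up to 100 uM; BAX mRNA is quantified by qRT-PCR against housekeeping genes.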

Read-out in assay [3]: adenosine kinase (ADK) gene, ADK (gene 132)
Description: LTEA_HepaRG_ADK: Life Technologies and Expression Analysis (LTEA) Assay for adenosine kinase (ADK) gene using HepaRG (AID 2283471). Put shortly:
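Differentiated HepaRG cells dosed 48 h in serum-free induction medium, 0.5% DMSO vehicle, eight half-log concentrations from 100 uM, in duplicate. ADK mRNA by TaqMan qRT-PCR normalised to ACTB, GAPDH, POLR2A; bidirectional fit versus DMSO.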

Read-out in assay [4]: Alpha-fetoprotein (AFP) gene, AFP (gene 174)
Description: LTEA_HepaRG_AFP: Life Technologies and Expression Analysis (LTEA) Assay for Alpha-fetoprotein (AFP) gene using HepaRG (AID 2283472).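 On AC50: AFP transcript by TaqMan qRT-PCR normalized to ACTB GAPDH and POLR2A.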 In outline:
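After a 48 h plating period, cells are moved to serum-free induction medium and dosed in duplicate (100 uM maximum, half-log dilutions, 0.5% DMSO) for another 48 h. Total RNA goes to TaqMan qRT-PCR; AFP signal is housekeeping-normalized.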

Read-out in another assay: BCL2L11 (gene 10018)
Description: LTEA_HepaRG_BCL2L11: Life Technologies and Expression Analysis (LTEA) Assay for Bcl-2 (BCL2L11) gene using HepaRG (AID 2283473). Put shortly: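 Cells were plated, cultured 48 h, switched to serum-free induction medium, then dosed in duplicate for 48 h at eight half-log concentrations up to 100 uM. Lysates underwent RNA isolation and TaqMan qRT-PCR; gain or loss versus DMSO was fitted.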

Read-out in assay [5]: Apolipoprotein A-V (APOA5) gene, APOA5 (gene 116519)
Description: LTEA_HepaRG_APOA5: Life Technologies and Expression Analysis (LTEA) Assay for Apolipoprotein A-V (APOA5) gene using HepaRG (AID 2283474). In outline:
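Human liver HepaRG cells are treated 48 h with test chemicals (100 uM top, half-log dilutions, 0.5% DMSO). APOA5 mRNA induction or loss is measured by qRT-PCR relative to vehicle.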

Read-out in assay [6]: Apoptosis regulator Bcl-2 (Homo sapiens) (UniProt P10415)
Description: LTEA_HepaRG_BCL2: Life Technologies and Expression Analysis (LTEA) Assay for Bcl-2 gene using HepaRG (AID 2283475). Put shortly: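 Expression change of BCL2 mRNA in HepaRG after 48 h dosing, quantified by TaqMan qRT-PCR against three endogenous controls. Concentration-response used eight points up to 100 uM, vehicle 0.5% DMSO.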

Read-out in assay [7]: Bcl-2 (BID) gene, BID (gene 637)
Description: LTEA_HepaRG_BID: Life Technologies and Expression Analysis (LTEA) Assay for Bcl-2 (BID) gene using HepaRG (AID 2283476). Put shortly:
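Gain or loss of BID expression is fitted relative to 0.5% DMSO vehicle. Human HepaRG liver cells received a 48 h chemical exposure over an eight-point concentration range.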

Read-out in the next assay: Caspase-3 (Homo sapiens) (UniProt P42574)
The assay can be described thus: LTEA_HepaRG_CASP3: Life Technologies and Expression Analysis (LTEA) Assay for cysteine-aspartic acid protease (CASP3) using HepaRG (AID 2283477). In outline: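 In HepaRG liver cells dosed for 48 h at up to 100 uM (eight-point, duplicate), CASP3 expression changes are scored by qRT-PCR. Activity is fitted in both directions with 0.5% DMSO as baseline.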

Read-out in assay [8]: Cytochrome P450 (CYP24A1), CYP24A1 (gene 1591)
The assay can be described thus: LTEA_HepaRG_CYP24A1: Life Technologies and Expression Analysis (LTEA) Assay for Cytochrome P450 (CYP24A1) using HepaRG (AID 2283478). In outline:
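Human liver HepaRG cultures receive each chemical for 48 h across an eight-point half-log series topping at 100 uM in 0.5% DMSO. Induction or suppression of CYP24A1 mRNA is scored relative to vehicle after housekeeping-gene normalization.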

Read-out in assay [9]: Cytochrome P450 (CYP1A2), CYP1A2 (gene 1544)
Description: LTEA_HepaRG_CYP1A2: Life Technologies and Expression Analysis (LTEA) Assay for Cytochrome P450 (CYP1A2) using HepaRG (AID 2283479).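 On AC50: TaqMan qRT-PCR transcript level normalized to ACTB GAPDH and POLR2A.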 In outline: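 Assesses CYP1A2 mRNA in human HepaRG liver cells after 48 h chemical exposure at up to 100 uM. Values come from qRT-PCR with bidirectional curve fitting relative to DMSO.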

Read-out in assay [10]: Cytochrome P450 (CYP2B6), CYP2B6 (gene 1555)
The assay can be described thus: LTEA_HepaRG_CYP2B6: Life Technologies and Expression Analysis (LTEA) Assay for Cytochrome P450 (CYP2B6) using HepaRG (AID 2283481). Put shortly:
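Using 48 h treatment of HepaRG cells in serum-free induction medium, concentrations spanned half-log steps from 100 uM in 0.5% DMSO vehicle. CYP2B6 mRNA induction or loss is scored by qRT-PCR against DMSO.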

Read-out in assay [11]: Cytochrome P450 2C19 (Homo sapiens) (UniProt P33261)
Description: LTEA_HepaRG_CYP2C19: Life Technologies and Expression Analysis (LTEA) Assay for CYP2C19 using HepaRG (AID 2283482). In outline:
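Human HepaRG liver cells received test chemicals for 48 h (highest 100 uM, half-log dilutions in 0.5% DMSO). CYP2C19 mRNA induction or loss is read by multiplexed qRT-PCR and fitted in both directions versus vehicle.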

Read-out in another assay: CYP2C8 (gene 1558)
Description: LTEA_HepaRG_CYP2C8: Life Technologies and Expression Analysis (LTEA) Assay for CYP2C8 using HepaRG (AID 2283483). Put shortly:
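CYP2C8 mRNA induction or loss, by qRT-PCR normalized to ACTB/GAPDH/POLR2A, is read in HepaRG cells after 48 h treatment. Concentrations run from 100 uM down in half-log dilutions, with 0.5% DMSO as vehicle and baseline.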

Read-out in another assay: CYP2C9 (gene 1559)
Description: LTEA_HepaRG_CYP2C9: Life Technologies and Expression Analysis (LTEA) Assay for CYP2C9 using HepaRG (AID 2283484). Put shortly: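 Cells plated 48 h, switched to serum-free induction medium, then treated in duplicate for 48 h at eight concentrations (max 100 uM, 0.5% DMSO). RNA then analysed by qRT-PCR for CYP2C9; curves fitted in both directions relative to DMSO.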

Read-out in another assay: CYP4A11 (gene 1579)
The assay can be described thus: LTEA_HepaRG_CYP4A11: Life Technologies and Expression Analysis (LTEA) Assay for CYP4A11 using HepaRG (AID 2283486). In outline: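 Readout is CYP4A11 mRNA induction or suppression (qRT-PCR, ACTB/GAPDH/POLR2A normalization) in human HepaRG cells after 48 h chemical treatment, concentrations to 100 uM in 0.5% DMSO, fitted bidirectionally against vehicle.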

Read-out in assay [12]: Cytochrome P450 3A4 (Homo sapiens) (UniProt P08684)
Description: LTEA_HepaRG_CYP3A4: Life Technologies and Expression Analysis (LTEA) Assay for CYP3A4 using HepaRG (AID 2283487). Put shortly: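 Differentiated HepaRG cells in serum-free induction medium exposed in duplicate for 48 h to 8 half-log concentrations up to 100 uM in 0.5% DMSO. CYP3A4 mRNA measured by qRT-PCR normalized to ACTB, GAPDH and POLR2A; bidirectional fit versus DMSO.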

Read-out in assay [13]: cysteine-aspartic acid protease (CASP8), CASP8 (gene 841)
The assay can be described thus: LTEA_HepaRG_CASP8: Life Technologies and Expression Analysis (LTEA) Assay for cysteine-aspartic acid protease (CASP8) using HepaRG (AID 2283480). In outline:
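HepaRG, 48 h exposure, duplicate wells; 8 conc, half-log from 100 uM, 0.5% DMSO. Serum-free induction medium. CASP8 mRNA by TaqMan qRT-PCR, norm. ACTB/GAPDH/POLR2A; gain/loss fitted vs DMSO.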

Read-out in a further assay: CYP2E1 (gene 1571)
Description: LTEA_HepaRG_CYP2E1: Life Technologies and Expression Analysis (LTEA) Assay for CYP2E1 using HepaRG (AID 2283485). Put shortly: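 Differentiated HepaRG cells were treated in duplicate for 48 h with chemicals in 0.5% DMSO, from 100 uM downward in half-log dilutions. RNA was then analysed by qRT-PCR for CYP2E1 induction or loss.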

Sequence of Cytochrome P450 3A4 (Homo sapiens) (P08684 whole entry, looked up): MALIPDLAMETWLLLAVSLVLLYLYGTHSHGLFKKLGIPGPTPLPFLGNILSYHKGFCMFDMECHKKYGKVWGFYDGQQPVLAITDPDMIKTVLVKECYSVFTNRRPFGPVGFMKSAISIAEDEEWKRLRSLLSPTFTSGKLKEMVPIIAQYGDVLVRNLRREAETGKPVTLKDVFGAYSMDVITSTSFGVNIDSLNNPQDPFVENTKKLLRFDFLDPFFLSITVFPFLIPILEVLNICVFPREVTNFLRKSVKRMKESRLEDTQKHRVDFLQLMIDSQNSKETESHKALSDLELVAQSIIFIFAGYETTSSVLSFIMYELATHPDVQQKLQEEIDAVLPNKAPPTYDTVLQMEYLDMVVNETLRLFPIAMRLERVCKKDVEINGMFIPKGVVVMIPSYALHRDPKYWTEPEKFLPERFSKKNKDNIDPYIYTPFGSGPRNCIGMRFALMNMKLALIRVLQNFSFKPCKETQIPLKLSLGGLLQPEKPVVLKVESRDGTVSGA
Sequence of Cytochrome P450 2C19 (Homo sapiens) (P33261 whole entry, looked up): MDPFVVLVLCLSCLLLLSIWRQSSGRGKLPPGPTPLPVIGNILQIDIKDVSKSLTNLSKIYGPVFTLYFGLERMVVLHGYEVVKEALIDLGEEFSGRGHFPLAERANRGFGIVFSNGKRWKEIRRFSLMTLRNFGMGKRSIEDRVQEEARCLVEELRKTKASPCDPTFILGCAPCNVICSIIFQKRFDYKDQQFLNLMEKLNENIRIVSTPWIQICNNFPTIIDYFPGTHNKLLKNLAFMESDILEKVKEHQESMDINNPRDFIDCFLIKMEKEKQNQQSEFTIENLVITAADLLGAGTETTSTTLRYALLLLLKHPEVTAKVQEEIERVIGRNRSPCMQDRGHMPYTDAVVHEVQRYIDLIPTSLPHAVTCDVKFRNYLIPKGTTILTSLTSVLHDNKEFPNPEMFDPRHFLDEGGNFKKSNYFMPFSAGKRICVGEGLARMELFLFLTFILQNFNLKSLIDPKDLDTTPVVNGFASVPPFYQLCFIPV
Sequence of Caspase-3 (Homo sapiens) (P42574 whole entry, looked up): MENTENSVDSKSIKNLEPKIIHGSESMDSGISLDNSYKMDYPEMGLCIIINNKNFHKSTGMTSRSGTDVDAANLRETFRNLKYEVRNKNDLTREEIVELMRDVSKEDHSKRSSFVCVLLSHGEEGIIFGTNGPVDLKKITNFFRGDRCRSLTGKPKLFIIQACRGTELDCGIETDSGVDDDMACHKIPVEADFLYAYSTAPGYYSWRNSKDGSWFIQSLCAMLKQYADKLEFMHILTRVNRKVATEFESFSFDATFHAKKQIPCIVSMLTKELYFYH
Sequence of Apoptosis regulator Bcl-2 (Homo sapiens) (P10415 whole entry, looked up): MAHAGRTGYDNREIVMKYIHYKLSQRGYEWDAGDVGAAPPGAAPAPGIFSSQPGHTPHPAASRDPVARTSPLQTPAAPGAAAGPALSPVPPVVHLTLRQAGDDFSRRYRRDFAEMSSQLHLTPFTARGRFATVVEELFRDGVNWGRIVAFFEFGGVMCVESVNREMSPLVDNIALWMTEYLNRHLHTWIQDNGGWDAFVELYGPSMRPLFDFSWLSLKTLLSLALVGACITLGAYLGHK

Consider `CC(C)N(C(=O)SCC(Cl)=C(Cl)Cl)C(C)C`, for which the compound was classed as inactive (in assay [1]; in [2]; in assay [3]; in assay [4]; with BCL2L11 (gene 10018); in assay [5]). For the same compound, the outcome (in assay [6]; in [7]; with Caspase-3 (Homo sapiens); in assay [8]; in [10]; in assay [11]) was inactive. Moreover, the result (with CYP2C8 (gene 1558); with CYP2C9 (gene 1559); with CYP4A11 (gene 1579); in [12]) was inactive. Moreover, the AC50 (commonly the midpoint of the concentration-response curve, whichever way the signal moves) in assay [9] is 73.5 µM (active).

For `Nc1nc(N)nc(NC2CC2)n1`, the compound was called inactive (in assay [1]; in assay [2]; in assay [4]; with BCL2L11 (gene 10018); in assay [5]; in assay [6]). In addition, the call (in [7]; in the assay with Caspase-3 (Homo sapiens); in assay [8]; in assay [9]; in [13]; in assay [10]) was inactive. Besides, the compound was called inactive (in assay [11]; with CYP2C8 (gene 1558); in the assay with CYP2C9 (gene 1559); with CYP2E1 (gene 1571); in the assay with CYP4A11 (gene 1579); in [12]).

On to `COc1cccc(C(=O)NN(C(=O)c2cc(C)cc(C)c2)C(C)(C)C)c1C`, for which the compound was classed as inactive (in [1]; in [2]; in the assay with BCL2L11 (gene 10018); in assay [5]; in [6]; in [7]). In addition, the call (with Caspase-3 (Homo sapiens); in assay [8]; in assay [13]; with CYP2C9 (gene 1559); in the assay with CYP4A11 (gene 1579)) was inactive. The AC50 in [4] was 7.69 µM (active); in [9], 18.7 µM (active); in [10], 1.16 µM (active); in [11] it was 1.49 µM (active); with CYP2C8 (gene 1558), 3.61 µM (active); in the assay with CYP2E1 (gene 1571), 23.5 µM (active). Moreover, in [12], the concentration at half-maximal activity (AC50) is 1.81 µM (active).

With `CON=C(C(=O)OC)c1ccccc1CON=C(C)c1cccc(C(F)(F)F)c1`, the compound was classed as inactive (in assay [1]; in [2]; in assay [4]; in the assay with BCL2L11 (gene 10018); in assay [5]; in [6]). In addition, the call (in [7]; in the assay with Caspase-3 (Homo sapiens); in [8]; in assay [9]; in assay [13]; in assay [10]) was inactive. Moreover, the call (in assay [11]; with CYP2C8 (gene 1558); with CYP2C9 (gene 1559); with CYP4A11 (gene 1579)) was inactive. For the same compound, the AC50 with CYP2E1 (gene 1571) was 25.4 µM (active); in assay [12] it was 13.1 µM (active).

For the compound `CCC(=NOC/C=C/Cl)C1=C(O)CC(C2CCOCC2)CC1=O` (stereo not given), the outcome (in assay [1]; in [2]; in assay [3]; in [4]; in the assay with BCL2L11 (gene 10018); in assay [5]) was inactive. Moreover, the call (in [6]; in assay [7]; in the assay with Caspase-3 (Homo sapiens); in assay [8]; in assay [9]; in [13]) was inactive. In addition, the compound was called inactive (in [10]; in assay [11]; in the assay with CYP2C8 (gene 1558); with CYP2C9 (gene 1559); with CYP2E1 (gene 1571); with CYP4A11 (gene 1579)). The outcome in assay [12] was inactive.
